Bioassay records deposited in PubChem by The Scripps Research Institute Molecular Screening Center.
hcDAF12 agonist = H. contortus DAF-12 activation, primary screen | activation, % at 6.8 µM | HEK293 hcDAF-12 lit1-tk-luc reporter, luminescence; 0% DMSO, 100% Δ7-dafachronic acid | actives 1.4% (n = 370,000);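 active means activation above the mean of all tested compounds plus 3 SD, cut at about 5.5% in these data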;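 further: 100% = response to 3 µM Δ7-dafachronic acid high control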
DAX1 inh-1 = inhibits human nuclear receptor DAX1. P51843. HEK293 Gal4-DAX1 luciferase reporter, luminescence. inhibition, % at 6.75 µM. actives 0.99% (n = 340,000). AID 504766;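 active means inhibition above the mean over all tested compounds plus 3 SD, cut at about 4.2% in these data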;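 further: 0% = DAX1-transfected cells with DMSO and 100% = empty-vector control cells with DMSO; inhibition shows as a rise in luminescence from relieved DAX1 repression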
Target sequence (P51843 207-470 limits assumed): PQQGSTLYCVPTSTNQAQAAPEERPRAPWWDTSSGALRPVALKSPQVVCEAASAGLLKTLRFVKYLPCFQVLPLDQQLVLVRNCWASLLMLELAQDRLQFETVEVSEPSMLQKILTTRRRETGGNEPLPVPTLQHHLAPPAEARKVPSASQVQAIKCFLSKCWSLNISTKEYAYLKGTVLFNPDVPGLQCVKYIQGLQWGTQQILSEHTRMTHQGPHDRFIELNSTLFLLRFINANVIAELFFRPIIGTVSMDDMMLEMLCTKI
DAX1 inh-2 = inhibitors of DAX1 repression of SF-1 activated StAR promoter. HEK293T StAR-luciferase reporter, SF-1/DAX-1 repression relief. inhibition, % at 6.8 µM. actives 1.1% (n = 370,000). AID 652010;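 active means inhibition above the mean over all tested compounds plus 3 SD, cut at about 3.6% in these data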;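 further: 0% = DAX-1 cells with DMSO and 100% = cells lacking DAX-1 with DMSO; higher inhibition means more luminescence from relief of DAX-1 repression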
hgDAF12 agonist = agonists of H. glycines DAF-12 nuclear receptor. HEK293 GAL4-hgDAF12 UAS-luciferase reporter, agonist luminescence; normalized to butyrate control. activation, % at 6.8 µM. actives 1.8% (n = 370,000);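 active means activation above a cutoff set at the mean of all screened compounds plus 3 SD, cut at about 10% in these data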;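 further: 0% = DMSO wells and 100% = sodium butyrate wells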
ssDAF-12 act = S. stercoralis DAF-12 activation, primary screen; HEK293 ssDAF-12/GRIP1 lit1-tk-luc reporter, luminescence; % of 3 µM dafachronic acid response; actives 1% (n = 370,000); activation, % at 6.8 µM;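 active means activation above the mean over all tested compounds plus 3 SD, cut at about 0.9% in these data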;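 further: 0% = DMSO-only wells and 100% = 3 µM delta7-dafachronic acid wells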
DAX1 inh confirm = confirmation of human DAX1 (NR0B1) inhibitors | shares compounds with DAX1 inh-2 | HEK293T StAR-promoter luciferase reporter, SF-1/DAX-1 repression | inhibition, % at 6.8 µM | actives 87% (n = 2,400);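 active means inhibition above the average of every tested compound plus 3 SD, cut at about 3.8% in these data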;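 further: 0% = DAX-1 cells with DMSO and 100% = no DAX-1 control cells with DMSO; active compounds raise luminescence by relieving repression of the StAR reporter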
Target sequence (P51843 whole entry, looked up): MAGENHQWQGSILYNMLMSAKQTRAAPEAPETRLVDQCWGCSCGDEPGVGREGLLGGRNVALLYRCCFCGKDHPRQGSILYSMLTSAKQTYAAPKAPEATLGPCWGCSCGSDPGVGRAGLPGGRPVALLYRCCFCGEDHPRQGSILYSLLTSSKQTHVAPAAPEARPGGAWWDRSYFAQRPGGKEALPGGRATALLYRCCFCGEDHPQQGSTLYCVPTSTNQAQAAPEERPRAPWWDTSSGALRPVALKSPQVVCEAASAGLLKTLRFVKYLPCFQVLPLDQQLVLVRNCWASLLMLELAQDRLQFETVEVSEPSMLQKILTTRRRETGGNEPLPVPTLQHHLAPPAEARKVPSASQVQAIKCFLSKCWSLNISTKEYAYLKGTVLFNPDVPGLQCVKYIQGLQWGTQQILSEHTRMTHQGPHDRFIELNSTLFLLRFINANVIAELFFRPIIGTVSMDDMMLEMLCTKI
SF1 AF2mut Luc = counter-screen for DAX1 inhibitors: nonselective inhibitors with SF-1 AF2 mutant. shares compounds with DAX1 inh-2. HEK293 StAR-luciferase, luminescence. inhibition, % at 6.8 µM. actives 78% (n = 2,400). AID 652136;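 active means inhibition above the mean of all tested compounds plus 3 SD, cut at about 3% in these data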;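 further: 0% = DAX-1 transfected cells with DMSO and 100% = cells without DAX-1 with DMSO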
LXRb hcDAF ctr = activates human LXR-beta, counter-screen for hcDAF-12 agonists; shares compounds with hcDAF12 agonist; HEK293 Gal4-LXR tk-luc reporter, luminescence, 24 h; normalized: DMSO 0%, positive control 100%; activation, % at 6.8 µM; 3,400 tested, under 10 active;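 active means mean percent activation of the reporter above a cutoff set as the average over tested compounds plus their standard deviation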
hcDAF12 conf = hcDAF-12 agonism, confirmation assay; shares compounds with hcDAF12 agonist; HEK293 hcDAF-12 lit1-tk-luc reporter, luminescence; % of Δ7-dafachronic acid response; activation, % at 6.8 µM; actives 61% (n = 3,400); AID 743032;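 active means mean activation across triplicate tests above the threshold derived from the earlier primary screen, cut at about 5.5% in these data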;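 further: 0% = DMSO only wells and 100% = 3 µM Δ7-dafachronic acid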
hgDAF12 conf = hgDAF-12 agonism, confirmation assay | HEK293 GAL4-hgDAF12 luciferase reporter, agonist mode; percent of butyrate response | activation, % at 6.8 µM | actives 80% (n = 3,300) | shares compounds with hgDAF12 agonist | AID 743050;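 active means mean activation over triplicate wells above the hit cutoff derived from the earlier primary screen, cut at about 11% in these data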;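 further: 0% = DMSO low control and 100% = 2 mM sodium butyrate high control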
LXR ag 2 = LXR-beta agonism as DAF-12 counter-screen; AID 743051; shares compounds with hgDAF12 agonist; HEK293 Gal4-LXR luciferase reporter, 24 h; 3,300 tested, under 10 active; activation, % at 6.8 µM;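 active means mean activation of the triplicate above a set limit carried over from the primary screen, none filed active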
The depositor's hits bear a star; · = not tested or not shown. Sampled rows, rich in hits. Any-hit rate of the full collection: about 4.1%.

SMILES | hcDAF12 agonist | DAX1 inh-1 | DAX1 inh-2 | hgDAF12 agonist | ssDAF-12 act | DAX1 inh confirm | SF1 AF2mut Luc | LXRb hcDAF ctr | hcDAF12 conf | hgDAF12 conf | LXR ag 2
Cc1ccc(OCc2nc(-c3ccccn3)no2)cc1 | 8.9* | 0 | 5.1* | 18* | 0.9* | 16* | 7.2* | 1 | 3 | 15* | 1
C=CCN(C(=O)c1cccc(C(F)(F)F)c1)C1(C(=O)Nc2ccccc2)CCN(C(C)C)CC1 | -1 | 2 | 1 | 0 | 0 | · | · | · | · | · | ·
CCc1ccc(NC(=O)c2cnn(-c3ccccc3)c2C)cc1 | 5 | -1 | 6.1* | 15* | 1.1* | 11* | 6.0* | · | · | 19* | 1
CCC(C(=O)Nc1nc(C)c(C)s1)c1ccccc1 (configuration not stated) | -1 | 0 | -1 | -2 | -1 | · | · | · | · | · | ·
Cc1ccc(C(=Cc2ccc([N+](=O)[O-])cc2)C(=O)O)cc1 | -2 | 1 | 0 | 2 | -1 | · | · | · | · | · | ·
Brc1ccc(-c2cn3nc4c(nc3n2)CCCC4)cc1 | 12* | 1 | 4.9* | 14* | 1 | 6.8* | 3.2* | 1 | 8.2* | 14* | 1
CC(C)c1cc(C(=O)Nc2cccc(Cl)c2)no1 | 7.8* | 1 | 4.6* | 19* | 1 | 16* | 9.3* | 2 | 5.8* | 19* | 1
COc1ccc(NC(=O)c2noc3c2CCCCC3)cc1 | 5.7* | 3 | 4.5* | 20* | 0 | 12* | 5.5* | · | · | 18* | 1
c1ccc(N=Nc2ccc(C3=NCCO3)cc2)cc1 | 7.9* | 3 | 11* | 18* | 1 | 19* | 9.0* | 1 | 5 | 16* | 1
O=C(Nc1cccc(-c2cnc3ccccc3n2)c1)c1ccco1 | -1 | 0 | 0 | 1 | -1 | · | · | · | · | · | ·
c1ccn(-c2ccc(-c3noc(CCc4ccncc4)n3)cc2)c1 | -6 | · | -5 | -4 | -3 | · | · | · | · | · | ·
CC1CCCN(C(=O)c2ccc(-c3ccccc3Cl)o2)C1 (configuration not stated) | 2 | 4 | 7.8* | 18* | 0 | 12* | 6.3* | · | · | 15* | 1
O=C(CC1SC(N2CCCC2)=NC1=O)Nc1ccc(C(=O)Nc2ncccc2O)cc1 (configuration not stated) | 3 | 3 | 25* | 38* | 1 | 40* | 22* | · | · | 43* | 0
c1ccc2c(C[C@@H]3CNCCN3CCC34CC5CC(CC(C5)C3)C4)cccc2c1 | -1 | 0 | 0 | -1 | -2 | · | · | · | · | · | ·
Cc1ccc(NC(=O)CNC(=O)COc2ccccc2)nc1 | 0 | 0 | 2 | 0 | -1 | · | · | · | · | · | ·
O=C(/C=C/c1ccccc1)Nc1ccc2c(c1)OCCO2 | 4 | -1 | 7.4* | 18* | 1 | 14* | 6.5* | · | · | 23* | 1
Cn1c(=NC(=O)c2ccco2)sc2ccccc21 | 20* | 3 | 7.1* | 21* | 4.0* | 8.1* | 4.9* | 1 | 16* | 20* | 1
O/C(=C\c1ccc2ccccc2n1)c1ccc(O)cc1O | 8.9* | 0 | 5.3* | 24* | 1.4* | 16* | 7.1* | 2 | 10* | 22* | 1
CC1(C)CC(=O)C(C=Nc2ccccc2C(=O)O)=C(O)C1 | 3 | 0 | 0 | 3 | -2 | · | · | · | · | · | ·
CC(C)(C)c1ccc(NC(=O)Nc2ccc(OCC(=O)N3CCOCC3)cc2)cc1 | 6.4* | 0 | 5.1* | 15* | -1 | 7.8* | 4.5* | · | · | 22* | 1
COC(=O)[C@@]1(Sc2ccc(C)cc2)CC(=O)N[C@@H]1c1ccc(Br)cc1 | -2 | · | 0 | 1 | -1 | · | · | · | · | · | ·
CC(=O)C(Sc1nc(N(C)C)nc(N(C)C)n1)C(=O)Nc1ccccc1 (configuration not stated) | 1 | 1 | 0 | 0 | -1 | · | · | · | · | · | ·
Cc1cccc(NC(=O)c2ccc3ccccc3n2)c1C | 23* | 3 | 6.4* | 17* | 2.8* | 11* | 7.5* | 2 | 19* | 25* | 1
COc1cccc(NC(=O)c2c(F)cccc2F)c1 | 1 | -1 | 1 | 7 | -1 | · | · | · | · | · | ·
COc1cc(SC)ccc1C(=O)Nc1ccc2c(c1)OCO2 | 8.9* | 9.4* | 7.8* | 20* | 1.4* | 9.7* | 6.2* | 2 | 6.3* | 16* | 1
SMILES | hcDAF12 agonist | DAX1 inh-1 | DAX1 inh-2 | hgDAF12 agonist | ssDAF-12 act | DAX1 inh confirm | SF1 AF2mut Luc | LXRb hcDAF ctr | hcDAF12 conf | hgDAF12 conf | LXR ag 2
Cc1occc1-c1nnc(SCC(=O)N2CCN(c3ncccn3)CC2)n1-c1ccccc1 | -2 | · | -1 | -2 | -1 | · | · | · | · | · | ·
NC(=O)C1CC(=O)N(c2ccc(OCc3ccc(Cl)c(Cl)c3)cc2)C1 (configuration not stated) | 5.8* | 4.5* | 10* | 25* | 1 | 15* | 9.3* | · | · | 16* | 1
C/C(CC(=O)Nc1ccc2c(c1)OCCO2)=N\NC(=O)c1ccccn1 | 6.2* | 1 | 6.4* | 15* | 0 | 1 | -1 | · | · | 7 | 0
COC(=O)[C@]12C[C@H](CC(=O)N3CCC(c4ccccc4)CC3)C(=O)N(Cc3cccc4ccccc34)C1=C[C@H](C(C)C)O[C@@H]2C1CC1 | -1 | · | 0 | -1 | 0 | · | · | · | · | · | ·
O=C(NC1CCCCN(Cc2cccc(C(F)(F)F)c2)C1=O)c1ccc(-c2ccccc2)cc1 (configuration not stated) | -3 | · | -2 | -1 | -1 | · | · | · | · | · | ·
Cc1c(P(=O)(c2ccccc2)c2ccccc2)c2ccccc2n1C | -3 | · | -1 | 1 | -1 | · | · | · | · | · | ·
Cc1ccn2c(Cc3ccccc3)c(-c3ccc(F)cc3)nc2c1 | 0 | 2 | 5.9* | 16* | 0 | 3 | 2 | · | · | 11* | 0
ON=C(CCc1ccccc1)c1ccccc1 | 7.0* | · | 5.1* | 15* | 0 | 12* | 6.7* | 1 | 5.8* | 16* | 1
Cc1ccc(NC(=O)c2ccc3[nH]c(=O)c(=O)[nH]c3c2)nc1 | 4 | 2 | 0 | 3 | 0 | · | · | · | · | · | ·
